GALC G270D act = enhancers of human galactocerebrosidase G270D mutant activity in cells; 145M-Twi-hGALC-G270D cells (Twitcher mouse brain line with human GALC G270D), HMU-beta-Gal fluorescence, 48 h; P54803; Potency, µM (doses to about 57.5 µM), most hits filed as activators; 45,000 compounds, 0.1% hits; also: potency is read from the fitted curve at half-maximal effect; 0% is about no effect; nearly all actives have a fitted effect of over 65% in size
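Live 145M-Twi cells (Twitcher mouse brain-derived, GALC-null) stably expressing human GALC-G270D, with a wild-type GALC line, were compound-treated. Residual GALC activity was then read as fluorescence from 0.1 mM final HMU-β-gal at pH 5.2; higher signal means activation.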
B2AR arrestin ag = agonists recruiting beta-arrestin to human beta2-adrenergic receptor | P07550 | 44,000 tested, under 10 active | HTLA Tango cells, beta-arrestin recruitment, luciferase luminescence, 18 h | Potency, µM (series often up to 46.1 µM), actives largely listed as activators;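 also: potency is read from the fitted curve at half-maximal effect; 0% = DMSO and full agonism = EC100 isoproterenol or metaproterenol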
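Tango cells (recombinant beta2-AR, beta-arrestin, tTA-driven luciferase), 1500/well in DMEM 1% FBS, treated 18 h at 37 °C with compounds up to 46 µM; luciferin mix added, luminescence read after 15 min; %activity curves fitted and curve-classed.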
GPR32 ag = GPR32 (DRV1) agonism, beta-arrestin recruitment. O75388. CHO-K1 GPR32 beta-arrestin PathHunter luminescence, 90 min; zero percent set by DMSO-only wells. activation, % at 76.9 µM. 48,000 compounds, 2.5% hits;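 active = activation of at least 60% and not above a set upper limit, about 1 call in 100 departs from these limits; inconclusive = activation of 40% to 60%, or above that upper limit; inactive = activation under 40%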; also: 0% is about no effect
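Agonism was scored as beta-arrestin recruitment to ProLink-fused GPR32 in stably transfected CHO-K1 cells, giving a chemiluminescent beta-Gal signal; compounds were incubated 90 min at 37 °C.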
GALK inh = inhibits human galactokinase; 44,000 tested, under 10 active; Potency, µM (titrated, usually from 57.5 µM), inactives show at the top dose activity, negative = inhibition, usual class: inhibitors; recombinant GALK, Kinase-Glo ATP luminescence, 1 h; P51570;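 also: plate controls were full GALK reaction for no effect and reaction lacking GALK for full effect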
Target sequence (P51570 whole entry, looked up): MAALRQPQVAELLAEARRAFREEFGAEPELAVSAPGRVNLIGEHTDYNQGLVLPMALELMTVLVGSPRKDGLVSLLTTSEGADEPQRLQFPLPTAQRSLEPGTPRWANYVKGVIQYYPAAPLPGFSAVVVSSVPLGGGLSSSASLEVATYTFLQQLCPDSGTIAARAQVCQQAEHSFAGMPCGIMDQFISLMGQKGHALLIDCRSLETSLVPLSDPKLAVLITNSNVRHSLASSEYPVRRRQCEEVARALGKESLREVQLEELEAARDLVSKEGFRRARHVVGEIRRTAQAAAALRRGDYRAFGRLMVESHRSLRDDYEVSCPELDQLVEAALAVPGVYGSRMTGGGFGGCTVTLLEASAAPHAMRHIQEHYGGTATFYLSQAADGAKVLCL
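Reactions with and without enzyme served as controls. GALK at 5 nM phosphorylates 100 uM galactose using 35 uM ATP (HEPES pH 8.0, Mg2+) for 1 h at RT, with luminescence read 10 min after adding Kinase-Glo Plus.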
NTMT1 inhibitor = blocks human N-terminal methyltransferase 1 activity | NTMT1 MTase-Glo SAH luminescence, purified enzyme | Potency, µM (series often up to 114 µM), for inactives: top-dose activity change, negative = inhibition, usual class: inhibitors | 59,000 compounds, 2.5% hits | Q9BV86;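 also: potency is read from the fitted curve at half-maximal effect; plate controls were DMSO vehicle for no effect and no enzyme for full effect; nearly all actives have a fitted effect of over 65% in size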
Target sequence (Q9BV86 whole entry, looked up): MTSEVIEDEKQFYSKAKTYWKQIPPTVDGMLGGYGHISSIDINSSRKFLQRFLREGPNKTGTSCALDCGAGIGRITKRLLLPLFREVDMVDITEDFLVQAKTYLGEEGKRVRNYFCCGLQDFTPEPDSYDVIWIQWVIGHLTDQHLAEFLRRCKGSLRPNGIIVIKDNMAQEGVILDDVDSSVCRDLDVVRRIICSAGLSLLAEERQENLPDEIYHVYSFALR
Starred values were filed as active, the others as inactive; i = inactive; ? = inconclusive; nt = not tested or not shown; ! = not confirmed by another sample; [ ] = dose if it differs, or a comment. Compounds with a hit are over-represented: about 3.6% of the library has one in this group of screens. Unless noted, calls follow the shape of the dose curve; as a rule, active = well fitted curve in the direction sought with a large enough effect; inconclusive = small, poorly fitted or top-dose-only effect, or another doubt; inactive = no such curve, though single readings can be large; an effect the other way counts as inactive or inconclusive.

SMILES | GALC G270D act | B2AR arrestin ag | GPR32 ag | GALK inh | NTMT1 inhibitor
CCOc1ccc(-n2nc3ccc(NC(=O)c4ccc(-c5cccc(Cl)c5)o4)cc3n2)cc1 | i | i | -5 | 0% | 79µM*
COc1cc(C(=O)NS(=O)(=O)c2ccccc2C)ccc1Cc1cn(C)c2ccc(NC(=O)OC3CCCC3)cc12 | i | nt | 46 | nt | 71µM*
COc1ccc(C(=O)CN2CCN(S(=O)(=O)c3ccc(C(C)C)cc3)CC2)cc1 | i | i | 20 | 1% | 56µM*
O=C(Nc1cncc(-c2cccnc2)c1)c1cccs1 | nt | nt | nt | nt | -2%
O=S(=O)(Nc1cccc(Cl)c1)c1ccc2[nH]c3c(c2c1)CCCCCC3 | i | i | 62* | -4% | -5%
CCc1ccc(C(=O)c2cn(CC(=O)Nc3cc(F)ccc3F)c3nc(C)ccc3c2=O)cc1 | 4µM* | i | 28 | 1% | 0%
COc1ccc(-c2c(C)c3ccc(O)c(CN4CCCCC4)c3oc2=O)cc1OC | i | i | -5 | 1% | -10%
CCOC(=O)c1c(NC(=O)/C(C#N)=C/c2ccc(OC)cc2)sc2c1CCC2 | i | i | -10 | 1% | 11%
CCS(=O)(=O)c1cccc(C(=O)Nc2ccc(-c3nc4ccccc4s3)c(O)c2)c1 | i | i | 61* | 1% | ?
Cn1nc(-c2ccc(OCC(=O)Nc3cccc(C(F)(F)F)c3)cc2)c2ccccc2c1=O | i | i | 85* | 3% | -6%
Cc1ccc(-n2ncc3c(N(CC(C)C)CC(C)C)ncnc32)c(C)c1 | i | i | 30 | -1% | -4%
CC(=O)N/N=C/c1ccc([N+](=O)[O-])o1 | i | nt | 68* | nt | -20%[57.5 µM]
CCCCC(=O)Nc1cc(-c2nc3ccccc3o2)ccc1OC | i | i | 12 | -1% | 3%
Fc1cc(Nc2nc(-c3ccncc3)nc3ccccc23)ccc1N1CCNCC1 | nt | nt | nt | nt | 10µM*
Cc1nn(-c2ccc(F)cc2)c(-n2cccc2)c1C(=O)NCCCN1CCN(c2ccccc2F)CC1 | i | i | 110* | 2% | 8%
CCc1ccc(NC(=O)CN(c2cc(C)cc(C)c2)S(=O)(=O)c2c(C)[nH]c(=O)[nH]c2=O)cc1 | i | i | 76* | 0% | 9%
O=C(O)c1ccc(O)c2ncc(NC3CCNCC3)cc12 | nt | nt | nt | nt | 2%[57.5 µM]
COc1ccccc1OCCCSc1nc(-c2ccc(C(C)(C)C)cc2)nc2cc(=O)[nH]n12 | nt | i | 75* | -1% | nt
O=C1CCCC2=C1C(c1cccc(F)c1)N=C(Nc1nc3ccccc3o1)N2 (stereo not given) | nt | nt | nt | nt | 10%
O=C(c1ccc(Nc2nccc(-c3cc4ccccc4s3)n2)cc1)N1CCC(N2CCCC2)CC1 | nt | nt | nt | nt | 28µM*!
CC(C)(CC(=O)OCC(=O)Nc1ccccc1F)CC1=NS(=O)(=O)c2ccccc2N1 | i | i | 112* | -6% | -7%
Nc1ncnc2c1c(-c1cccc(OCc3ccccc3)c1)cn2C1CC(CN2CCCC2)C1 (stereo not given) | nt | nt | nt | nt | 13µM*
O=C(NCc1ccccc1Cl)C1CCC(CNS(=O)(=O)c2ccc(Br)s2)CC1 (stereo not given) | i | i | 98* | 2% | ?
CNC(=O)COC(=O)NCCC1CCN(c2cccc(C)n2)CC1 | nt | nt | nt | nt | 2%[57.5 µM]
Cc1ccc(Nc2cc(N[C@@H]3CCCC[C@@H]3N)nnc2C(N)=O)nc1C | nt | nt | nt | nt | -17%
SMILES | GALC G270D act | B2AR arrestin ag | GPR32 ag | GALK inh | NTMT1 inhibitor
Cc1cc(N(C)S(=O)(=O)c2ccc(NC(=O)Cc3ccc(Cl)c(Cl)c3)cc2)no1 | nt | nt | nt | nt | 0%[57.5 µM]
CC1=NN(c2ccc(C(=O)O)cc2)C(=O)/C1=C/c1ccc(-c2cc(C)c(C)cc2[N+](=O)[O-])o1 | nt | nt | nt | nt | 50µM*
COc1cccc(CNc2ccc(S(=O)(=O)Nc3ccc4ccccc4c3)cc2)c1O | nt | nt | nt | nt | 16%[57.5 µM]
COc1cc2nc(N3CCN(C(=O)c4ccco4)CC3)nc(N)c2cc1OC | i | nt | ? | nt | 1%
Cc1ccc(CNc2nc(-c3ccccc3C(F)(F)F)nc3ccccc23)cc1 | nt | nt | nt | nt | 12%
O=c1[nH]c2ccccc2c(=O)n1CCCl | i | nt | -4 | nt | ?
CC(C)(CC(=O)OCC(=O)Nc1ccc(F)c(Cl)c1)CC1=NS(=O)(=O)c2ccccc2N1 | i | i | 115* | 2% | -20%
Cc1ccc(CCNC(=O)CN2CCN(Cc3ccc(Cl)cc3)C2=O)cc1 | i | i | 60* | -8% | -3%
O=c1ccn(C2OC(CO)C(O)C2O)c(=O)[nH]1 (stereo not given) | nt | nt | nt | nt | -1%[57.5 µM]
CCCN(CCC)CCNC(=O)Cn1cc2c(n1)-c1c(oc(C(=O)N3CCCC3)c1C)CC2 | i | 22µM* | -14 | 1% | -3%
NCc1c[nH]c(=S)n1[C@@H]1CCc2c(F)cc(F)cc2C1 | nt | nt | nt | nt | -6%[57.5 µM]
O=C(COc1ccccc1)NCCc1csc(-c2ccc(Cl)cc2)n1 | i | i | 95* | -5% | -3%
CCCC(O)c1nc2ccccc2n1CCCOc1ccc(Cl)cc1 (stereo not given) | i | i | 68* | 1% | 12%
O=C(Nc1cccc(C(F)(F)F)c1)c1cccc(C(=O)Nc2cccc(C(F)(F)F)c2)c1 | i | i | ? | 1% | 21%
COc1ccccc1CNC(=O)Cn1c(=O)oc2cc(S(=O)(=O)N3CCC(C)CC3)ccc21 | i | i | 78* | 4% | -7%
CC(=O)c1cccc(NC(=O)CCCN2C(=O)COc3ccc(C)cc32)c1 | i | i | -16 | 3% | 79µM*
COc1ccc(NC(=O)c2c(C)oc3ccc(O)c(CN4CCC(C)CC4)c23)cc1Cl | nt | i | 83* | -8% | nt
COc1ccc(Cl)cc1NC(=O)COc1cccc2c(=O)n(C)ccc12 | i | i | -3 | -1% | -6%
O=C(O)Cn1nnc(-c2ccc(OCc3cccc(C(F)(F)F)c3)cc2)n1 | i | i | 0 | -1% | 7%
Cc1cc(S(=O)(=O)Nc2ccc(O)c(Sc3nc4ccccc4s3)c2)ccc1Cl | i | i | 101* | 0% | -9%
Cc1cnc(-c2ccccc2C(C)C)nc1NCc1ccc(-c2cccc(S(N)(=O)=O)c2)cc1 | nt | nt | nt | nt | 4%
COc1ccc(C2C(=O)N(C3CCCCCC3)CC(=O)N2CCc2ccc(OC)c(OC)c2)cc1 (stereo not given) | nt | i | -17 | 0% | nt
O=C1CC(c2nc(-c3ccccc3)no2)CN1c1ccccc1 (stereo not given) | i | i | 65* | 1% | 3%
CC(=O)N1CCN(c2ccc(O)cc2)CC1 | i | nt | 42 | nt | 28µM*
O=C([C@@H](Cc1cccc(C(F)(F)F)c1)NS(=O)(=O)c1cc(F)c2c(c1)CCNC2)N1CCCC1 | nt | nt | nt | nt | -1%[57.5 µM]
